Molecules are shown by their SMILES. The full ranking holds about 110,000 compounds; the median of “z-score” is about -0.1, and the highest 2% start at about 2. Shown is part of a subset that was picked to be rich in the highest values. Active and inactive are the calls of the source.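 Rule for the calls: active = z-score in the third read window above 3 or below -3; inactive = the rest.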

This assay deals with Metabotropic glutamate receptor 8 (Rattus norvegicus) (UniProt P70579). Kind of assay: rat mGluR8 modulators via GIRK flux, primary screen, cell-based, thallium flux, HTS (AID 488969). Conditions: HEK293 rat mGluR8, GIRK (G protein-gated inwardly rectifying potassium channel) thallium flux, FluoZin2; at 10 µM; stronger effect = higher value; submaximal glutamate (EC20) added with thallium.
Sequence of Metabotropic glutamate receptor 8 (Rattus norvegicus) (P70579 whole entry, looked up): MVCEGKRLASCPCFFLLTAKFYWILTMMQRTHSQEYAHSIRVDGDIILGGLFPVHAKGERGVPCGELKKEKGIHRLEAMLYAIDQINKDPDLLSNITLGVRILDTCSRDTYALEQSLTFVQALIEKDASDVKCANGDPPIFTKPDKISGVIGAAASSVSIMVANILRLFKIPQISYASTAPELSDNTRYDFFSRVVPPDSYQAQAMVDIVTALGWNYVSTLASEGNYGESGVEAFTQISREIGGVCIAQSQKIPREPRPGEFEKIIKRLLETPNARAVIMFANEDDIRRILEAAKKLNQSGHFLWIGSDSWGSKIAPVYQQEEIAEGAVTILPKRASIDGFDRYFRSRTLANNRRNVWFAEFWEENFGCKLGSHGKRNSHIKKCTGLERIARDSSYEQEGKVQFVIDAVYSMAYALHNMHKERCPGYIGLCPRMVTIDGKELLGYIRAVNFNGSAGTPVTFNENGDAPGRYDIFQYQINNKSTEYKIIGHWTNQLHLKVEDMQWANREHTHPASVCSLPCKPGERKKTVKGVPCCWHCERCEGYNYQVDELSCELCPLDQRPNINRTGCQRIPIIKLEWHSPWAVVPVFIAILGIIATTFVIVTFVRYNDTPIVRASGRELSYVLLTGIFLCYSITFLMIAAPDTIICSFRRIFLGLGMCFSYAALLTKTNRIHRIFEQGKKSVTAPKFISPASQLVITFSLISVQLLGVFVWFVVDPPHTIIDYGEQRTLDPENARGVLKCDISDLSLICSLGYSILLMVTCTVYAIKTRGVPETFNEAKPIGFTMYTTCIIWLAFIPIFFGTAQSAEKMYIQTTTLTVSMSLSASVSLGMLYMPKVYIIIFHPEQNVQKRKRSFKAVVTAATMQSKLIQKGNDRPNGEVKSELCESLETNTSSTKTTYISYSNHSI
Consider `Fc1ccccc1CSc1nc2ccccc2[nH]1`, for which the z-score is 0.129.

Molecule `Cc1ccccc1C(=O)N/N=C/c1ccc([N+](=O)[O-])s1` showed a z-score of 2.95.

Turning to `COc1cc(C(=S)N2CCCCC2)ccc1O`, the z-score was 0.0785.

`COc1ccc(CCNC(=S)Nc2ccc(C)cc2C)cc1`: the z-score was -0.0431.

Take `CCN(CC)c1ccc(/C=N/NC(=S)NCc2ccco2)cc1`: the z-score was 0.137.

`CC(C)CC(=O)Nc1nnn(C)n1` yielded a z-score of 0.332.

Take `CC(=O)c1cccc(NC(=S)NC(=O)c2ccc(Cl)cc2)c1`: the z-score is -0.258.

Molecule `O=C(NNC(=S)NC(=O)c1cccnc1)c1ccc(Cl)cc1` had a z-score of 0.171.

In the case of `CCOC(=O)c1c(-c2ccccc2)csc1NC(=S)NC`, the z-score is 7.44 (active).

On to `COC(=O)c1ccc(CSc2nnc(Nc3ccccc3OC)s2)o1`, for which the z-score was 4.01 (active).

`CCn1c(=O)c(C(=O)NCCc2ccccc2)c(O)c2ccccc21`: the z-score was 0.613.

For `Cc1ccc(CNC(=S)Nc2ccc(C)c([N+](=O)[O-])c2)cc1`, the z-score is 0.255.

`CC(OC(=O)c1cc2sccc2n1C)C(=O)NCc1ccc2c(c1)OCO2` (configuration not stated) displayed a z-score of -0.018.

For `O=C1CC(C(=O)Nc2ccccc2)C2(CCCCC2)O1` (configuration not stated), the z-score came to -0.333.

For the molecule `CCC1=NN(C(=O)c2cccc(Br)c2)C(O)(c2ccc(Br)cc2)C1` (configuration not stated), the z-score was 3.84 (active).

As to `NC(=O)Nc1cccc2ccccc12`, the z-score is 4.53 (active).

In turn, `CN(Cc1ccccc1)c1ccc(N2C(=O)CCCC2=O)cc1[N+](=O)[O-]` yielded a z-score of -0.202.

Take `CCOC(=O)c1ccc(N2C(=O)C3ON(c4ccccc4)C(c4ccco4)C3C2=O)cc1` (configuration not stated): the z-score is -0.354.

Regarding `Cc1cc(C)cc(N(CC(=O)O)S(=O)(=O)c2c(C)noc2C)c1`, the z-score was -0.132.

Turning to `O=C(CSc1nnc(-c2cccc(Cl)c2)o1)Nc1ccc2c(c1)OCCO2`, the z-score is -0.0175.

Take `O=C(NC(=S)Nc1cccc(Cl)c1N1CCCCC1)c1ccc2c(c1)OCCO2`: the z-score is 0.413.

`CCc1ccc(C2C(C#N)=C(N)C(C#N)(C#N)C3=CCC(C(C)(C)C)CC32)cc1` (configuration not stated): the z-score came to -0.0406.

In the case of `CCCn1nnnc1NC(=O)c1ccc2ccccc2c1`, the z-score was 8.08 (active).

As to `CCCOc1ccc(C(=O)N2CCCC2)cc1OC`, the z-score is -0.411.

For the molecule `O=C(Nc1ccc(Cl)cc1)NC1CCCCC1Cc1ccco1` (configuration not stated), the z-score is 7.39 (active).

`CC1CCC(NC(=O)Cn2cc3c(n2)CCCC3)CC1` (configuration not stated) displayed a z-score of 2.79.

In turn, `CNC(=S)NNC(=O)COc1ccccc1C` displayed a z-score of -0.0807.

`CCc1ccc(/C=N/NC(=S)NCCc2ccccc2)cc1` had a z-score of 0.0899.

Regarding `CCOC(=O)/C(C(N)=NC(C)C)=C(\O)c1ccccc1`, the z-score was 0.0345.

Molecule `CC12CCC(C(=O)Nc3ccc(SC(F)F)cc3)(CC1=O)C2(C)C` (configuration not stated) returned a z-score of 0.519.

`COc1ccc(OC)c(-n2c(-c3cnccn3)n[nH]c2=S)c1` registered a z-score of -0.441.

With `CCCN(CCC)CCCNC(=O)c1cc2c(=O)n(C)c3ccccc3c2n1C`, the z-score is 4 (active).

In turn, `Cc1nc(NC(=S)NC(=O)c2ccccc2)sc1C(=O)N(C)C` returned a z-score of -0.185.

On to `O=C(COC(=O)C1=Cc2ccccc2OC1)NC1CCCC1`, for which the z-score was -0.184.

As for `Cc1ccc(/C=C/S(=O)(=O)N2CCC(C(=O)O)CC2)cc1`, the z-score was determined as -0.628.

`CCn1nnc(NC(=O)COc2cc(C)ccc2C(C)C)n1` came in with a z-score of -0.0287.

Molecule `CCOc1ccc(OCCNC2CCCC2)cc1` had a z-score of 0.0455.

`CCOc1cc(C)c(S(=O)(=O)Nc2ccc(F)cc2)cc1C` displayed a z-score of 0.564.

Take `Cc1cs/c(=N\N=C\c2cccc([N+](=O)[O-])c2)n1Cc1ccco1`: the z-score was 5.13 (active).

With `CCCc1ccccc1OCCNC(C)=O`, the z-score is -0.472.

As for `O=C(CC1C(=O)N(c2ccccc2)C(=S)N1c1ccccc1)c1ccccc1` (configuration not stated), the z-score came out at 0.466.

Regarding `Cc1cccc(C)c1NC(=O)C(NC(=O)c1ccccn1)c1ccc([N+](=O)[O-])cc1` (configuration not stated), the z-score turned out to be 2.97.

The molecule `CCOc1cc(CNCCc2ccc(S(N)(=O)=O)cc2)ccc1OCC(=O)NC1CCCCC1` displayed a z-score of 0.417.

Molecule `O=C1OC(Cc2ccncc2)C(O)=C1C1=NCCCN1` (configuration not stated) came in with a z-score of -0.135.

`C=CCOc1cccc(/C=N/NC(=O)CN(c2cc(Cl)ccc2OC)S(=O)(=O)c2ccc(C)c([N+](=O)[O-])c2)c1`: the z-score was -0.0532.

For `N=C1/C(=C/c2cccn2-c2ccc([N+](=O)[O-])cc2)C(=O)N=C2SC=CN12`, the z-score was -0.214.

On to `Brc1ccc(-c2cn3c(n2)CCc2ccc4cccnc4c2-3)cc1`, for which the z-score is 0.098.

`CCN1CCCC1CNC(=O)CS(=O)(=O)Cc1nc(-c2ccccc2C)oc1C` (configuration not stated): the z-score came out at 1.21.

On to `O=C(NC(=S)Nc1ccc2c(c1)OCO2)c1ccc(Cl)cc1`, for which the z-score was 0.837.

In turn, `Cc1ccc(S(=O)(=O)CC(=O)Nc2ccc(S(=O)(=O)Nc3onc(C)c3C)cc2)cc1` returned a z-score of 2.41.

Regarding `CCNC(=S)NN=C1CCC(C(C)(C)C)CC1` (configuration not stated), the z-score was 0.883.

Regarding `Cc1ccc(S(=O)(=O)NCCCCCC(=O)N(C)C)cc1`, the z-score amounted to 2.19.

In the case of `COc1cc(OC)c2nc(C)c3c(c2c1)N(c1ccc(O)cc1)CC3`, the z-score is 3.3 (active).

As for `Nc1nc(CN2CCCCCC2)nc(Nc2ccccc2)n1`, the z-score is 0.00781.

The molecule `CC(=O)N1CCN=C1SCc1ccc(F)cc1` came in with a z-score of 0.0688.

With `COc1ccccc1/C=C/C=N/N1CCN(Cc2ccc(Cl)cc2)CC1`, the z-score was -0.494.

Regarding `Cc1nc2ccccc2cc1C(=O)N/N=C/c1ccco1`, the z-score came out at 0.211.

`COc1cc(C(=S)N2CCCC2)cc(Cl)c1O`: the z-score came to 2.62.

Turning to `COc1ccc2nc(/N=C/c3c(C)[nH]n(-c4ccc(C)cc4C)c3=O)sc2c1`, the z-score was 15.7 (active).

Take `CCOC(=O)c1c(N)sc2c1CCC(CC)C2` (configuration not stated): the z-score was 0.0842.

Regarding `O=C(Nc1ccccc1C(=O)N/N=C/c1ccco1)c1ccc(Cl)cc1`, the z-score was 0.162.

`Cc1ccc(C)c(NS(=O)(=O)c2c(C)ccc3nsnc23)c1` had a z-score of -0.891.

For the molecule `COc1ccc(S(=O)(=O)N(C(C)=O)c2ccc(OC(C)=O)c3ccccc23)cc1[N+](=O)[O-]`, the z-score was -0.812.

For `CCCCOC(=S)NC(=O)c1sc2ccccc2c1Cl`, the z-score is 17.3 (active).

`CCOC(=O)c1c(-c2ccccc2)csc1NC(=O)CCN1C(=O)c2ccccc2C1=O`: the z-score was -0.51.

`N#Cc1c(N)nc2c(c1-c1ccncc1)CCCC2`: the z-score was -0.232.

Turning to `CCOc1ccccc1Nc1nnc(C)c(=O)[nH]1`, the z-score was -0.155.

With `CCOc1ccc2nc(NC(=O)CN3CCN(C)CC3)sc2c1`, the z-score is 0.433.

Regarding `Fc1cccc(-n2c(-c3ccco3)nc3nc4ccccc4nc32)c1`, the z-score was 3.05 (active).

For the molecule `FC(F)(F)c1cccc(NC(=S)Nc2ccc(Cl)cc2Cl)c1`, the z-score worked out at 1.29.

`O=[N+]([O-])c1ccc(-c2cn(-c3ccccc3)c(=S)[nH]2)cc1` registered a z-score of -0.00967.

On to `COC(=O)c1cc(NC(=O)C2CC2)cc(C(=O)OC)c1`, for which the z-score was 0.0071.

In the case of `C/C(CC(=O)Nc1cccc2c1CCCC2)=N\NC(=O)c1cccc2ccccc12`, the z-score amounted to -0.483.

Turning to `CCCS(=O)(=O)N1CCCC(c2nc(-c3ccc(OC)cc3)no2)C1` (configuration not stated), the z-score is 0.0798.

Turning to `CCc1ccc2c(c1)C1(C(=O)N2)N2CCCC2C(C(=O)c2ccc3ccccc3c2)C12C(=O)Nc1ccccc12` (configuration not stated), the z-score is -0.276.

For the molecule `O=C(Nc1ccc(Cl)c(Cl)c1)Nc1cc(S(=O)(=O)N2CCOCC2)ccc1N1CCCC1`, the z-score was 0.00467.

`O=C(CSc1nc2cc(Cl)ccc2s1)NC1CCCc2ccccc21` (configuration not stated) yielded a z-score of -0.115.

As for `O=C1CSC(=S)N1CC1CCCO1` (configuration not stated), the z-score is -0.08.

`CCOC(=O)c1sc(NC(=S)NC(=O)c2ccco2)nc1C`: the z-score was 7.57 (active).

On to `CCCCNc1ccc2nsnc2c1[N+](=O)[O-]`, for which the z-score is -0.137.

Take `CCOc1c2ccc(C(=O)NCCc3ccc(C)cc3)cc2nn1CC`: the z-score is -0.287.

Molecule `O=C(CC12CC3CC(CC(C3)C1)C2)N1CCCC1` gave a z-score of -0.327.

As for `Cc1c(NC(=O)C(C)OC(=O)c2sc3ccccc3c2Cl)c(=O)n(-c2ccccc2)n1C` (configuration not stated), the z-score was found to be -0.273.

Turning to `NC(=O)CSc1nc(O)cc(=O)n1-c1ccccc1`, the z-score was 0.418.

For `CCOC(=O)c1c(C=O)c(C)n(Cc2ccc(Cl)cc2)c1C`, the z-score is 0.0766.

In the case of `COc1ccc(S(=O)(=O)N(CC(=O)N2CCN(C)CC2)c2ccc(C)cc2)cc1OC`, the z-score is 0.277.

The molecule `Cc1cccnc1NC(=O)C1CCCN(S(=O)(=O)c2ccc3c(c2)oc(=O)n3C)C1` (configuration not stated) registered a z-score of 0.166.

On to `O=C(N/N=C\c1ccc(Cl)cc1Cl)c1sccc1-n1cccc1`, for which the z-score is -0.203.

Molecule `CC(=O)Nc1ccc(NC(=O)COC(=O)Cc2cccs2)cc1` gave a z-score of -0.0463.

Molecule `Cc1ccc(-c2ccc(SCC(=O)c3ccccc3)nn2)cc1` yielded a z-score of 0.138.

For `S=c1[nH]c2cc(Cl)ccc2s1`, the z-score was 14.9 (active).

Molecule `CC(C)c1nc2cc3ccccc3cc2[nH]1` returned a z-score of 0.396.

In turn, `Cc1cc(OC(C)C)c2c(-c3ccccc3)cc(=O)oc2c1` showed a z-score of -0.594.

Molecule `O=C1NCCCC1C(=O)N/N=C/c1ccccc1` (configuration not stated) showed a z-score of 0.00752.

Consider `Cc1csc(NC(=O)CSc2nnc(-c3cc(C)on3)o2)n1`, for which the z-score was 0.301.

In turn, `O=C(/C=C/c1ccccn1)c1ccc(Br)cc1O` yielded a z-score of -0.442.

Molecule `Clc1cccc(-c2cc3nc4c(c(N5CCNCC5)n3n2)CCCC4)c1` showed a z-score of 2.71.

`O=C1OC2(CCCCC2)OC(=O)C1=CNc1ccc2c(c1)OCO2` returned a z-score of 0.207.

Regarding `Cc1onc(-c2ccccc2)c1C(=O)Nc1nc2c(s1)CCCC2`, the z-score is 0.165.

`CCN(CC)C(=O)NC(c1ccc(C)c(F)c1)C(Cl)(Cl)Cl` (configuration not stated): the z-score was -0.501.

With `Cc1ccc(C2(CC(=O)N3CCCC3)CCOC(C(C)C)C2)cc1` (configuration not stated), the z-score turned out to be -0.0604.

`COc1ccc(Nc2cc(C(=O)NCc3ccco3)c3ccccc3n2)cc1`: the z-score was -0.00632.

On to `COC(=O)c1oc2ccc(Br)cc2c1NC(=O)CN1CCN(C)CC1`, for which the z-score amounted to 2.22.

In the case of `CCOc1ccc(NC(=O)Cn2nnc(-c3ccccc3F)n2)cc1`, the z-score was 3.4 (active).

As for `COc1ccc(N(C)S(=O)(=O)c2c(C)[nH]c(=O)[nH]c2=O)cc1`, the z-score is 0.02.

As to `Cc1ccc2cccc(S(=O)(=O)Nc3c(C)n(C)n(-c4ccccc4)c3=O)c2n1`, the z-score is -0.0715.

Molecule `O=C(Nc1ncc(Cl)cn1)c1cccs1` gave a z-score of 0.0318.

`O=C(Nc1ccccc1)N1CCCc2ccccc21` displayed a z-score of -0.0768.

`Cc1sc2nc(C3CCCCC3)nc(SCC(=O)N3CC(=O)Nc4ccccc43)c2c1C` returned a z-score of -0.0509.

In turn, `COc1ccccc1C(=O)COC(=O)c1ccccc1OCC(=O)Nc1ccc(SC(F)F)cc1` showed a z-score of 1.1.

Consider `CCOC(=O)CN1C(=O)C2(OCCCO2)c2ccccc21`, for which the z-score amounted to -0.0349.

`COc1ccc(/C(C)=C2/SC(=S)N(CCC(=O)O)C2=O)cc1` returned a z-score of -0.343.

Source of the values: PubChem BioAssay AID488969 (Vanderbilt High Throughput Screening Facility, 2010).
